Results on 33 compounds are retold here after PubChem BioAssay (EPA / NIEHS).

Inconclusive results are not listed. The source made the active and inactive calls. Rule for the calls, unless noted: active = hit-call score of the fitted dose curve at least 0.9, where 1 is the maximum; inactive = score below 0.9.

Experiment [1] can be described thus: APR_HepG2_CellCycleArrest_1hr: Apredica 1-hour HepG2 Assay for Cell Cycle Arrest (AID 2282666). Conditions: high-content imaging, actives raise or lower the signal. In a few lines: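 Cell cycle arrest scored from nuclear DNA content (Hoechst 33342) using high-content imaging of fixed HepG2 cells after 1 h treatment across 0.39–200 uM, in duplicate. Gain or loss fitted relative to 0.5% DMSO.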

Experiment [2] in a line: ACEA_ER_80hr: ACEA Biosciences xCELLigence Real-Time Cell Analysis on Estrogen Receptor Agonism for Proliferation (AID 2282667; active = hit-call score of the fitted dose curve at least 0.9, where 1 is the maximum). Conditions: T47D proliferation, impedance (xCELLigence), 80 h. In a few lines: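 Impedance readout (RT-CES) of T47D proliferation at 80 h post-dose; gain of signal vs DMSO baseline. Compounds: 8 conc, 1:4 serial, top 100 uM final, ≤0.5% DMSO; biological duplicate.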

The nature of experiment [3]: APR_HepG2_CellLoss_1hr: Apredica 1-hour HepG2 Assay for Cell Loss (AID 2282668).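 Note: curves fitted both ways against DMSO so gain or loss of cells counts.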 Conditions: high-content imaging. The gist of the method:
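Cell number comes from high-content imaging of Hoechst-labelled nuclei in fixed HepG2 cells. Cells were exposed for 1 h to ten concentrations from 0.39 to 200 uM in 0.5% DMSO. Gain or loss was fitted against DMSO controls.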

The nature of experiment [4]: APR_HepG2_MicrotubuleCSK_1hr: Apredica 1-hour HepG2 Assay for Microtubule CSK Stabilty (AID 2282669). Conditions: HepG2 microtubule cytoskeleton imaging, actives raise or lower the signal. The gist of the method: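 Alpha-tubulin immunofluorescence, imaged by automated high-content microscopy with Hoechst nuclear segmentation, measured cytoskeletal change after 1 h dosing of HepG2 at 0.39–200 uM in 0.5% DMSO. Activity fitted in both directions relative to DMSO.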

A short description of experiment [5]: APR_HepG2_NuclearSize_1hr: Apredica 1-hour HepG2 Assay for Nuclear Size (AID 2282670). Conditions: high-content imaging, actives raise or lower the signal. In a few lines: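 Nuclear size measured by high-content imaging of Hoechst 33342 nuclear stain after formaldehyde fixation; human HepG2 line exposed 1 hr to compounds at 0.39–200 uM in 0.5% DMSO, with bidirectional curve fitting relative to DMSO.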

Experiment [6] in a line: APR_HepG2_p53Act_1hr: Apredica 1-hour HepG2 Assay for p53 Activation (AID 2282671). Conditions: high-content imaging, actives raise or lower the signal. In a few lines:
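After 1 h exposure (0.39–200 uM, 0.5% DMSO final, duplicates), fixed HepG2 cells were labelled with anti-p53 antibody plus Hoechst nuclear stain. Fluorescence quantified by automated 20x imaging; changes fitted in both directions against DMSO.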

Experiment [7] can be described thus: APR_HepG2_P-H2AX_1hr: Apredica 1-hour HepG2 Assay for H2AX Phosphorylation (AID 2282673). Conditions: high-content imaging, actives raise or lower the signal. The gist of the method: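 Phospho-H2A.x immunofluorescence (1:200, FITC secondary) plus Hoechst nuclear stain, quantified by high-content imaging in HepG2 after 1 hr compound exposure. Ten concentrations, 0.39 to 200 uM, in duplicate with 0.5% DMSO; fit both directions against DMSO.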

The nature of experiment [8]: APR_HepG2_MitoMass_1hr: Apredica 1-hour HepG2 Assay for Mitochondrial Mass (AID 2282674). Conditions: high-content imaging, actives raise or lower the signal. In a few lines:
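Mitochondrial mass is taken from MitoTracker Red CMXRos (250 nM, 30 min, pre-fixation) fluorescence imaged at 20x in HepG2 cells. Exposure lasted 1 hr across ten concentrations, 0.39 to 200 uM, 0.5% DMSO; DMSO baseline, bidirectional fitting.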

The nature of experiment [9]: APR_HepG2_MitoticArrest_1hr: Apredica 1-hour HepG2 Assay for Mitotic Arrest (AID 2282672). Conditions: high-content imaging, actives raise or lower the signal. The gist of the method: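 Ten-point concentration series (0.39 to 200 uM, duplicates, 0.5% v/v DMSO) applied to human HepG2 liver cells for 1 hr. High-content imaging of phospho-histone H3 and Hoechst-stained nuclei after fixation and permeabilization; DMSO-normalised bidirectional fit.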

Experiment [10] in a line: APR_HepG2_MitoMembPot_1hr: Apredica 1-hour HepG2 Assay for Mitochondrial Membrane Potential (AID 2282675). Conditions: imaging, actives raise or lower the signal. In a few lines:
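Mitochondrial membrane potential read as MitoTracker Red CMXRos intensity by automated imaging of fixed HepG2 cells. Dye at 250 nM for 30 min pre-fixation; compounds 0.39 to 200 uM for 1 hour, duplicate wells, 0.5% DMSO.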

As to `CCCCC(C#N)(Cn1cncn1)c1ccc(Cl)cc1` (configuration not stated), the compound was called inactive in [1], in experiment [2], in [3], in experiment [4], in [5] and in experiment [6]. The compound was called inactive in experiment [7] and in experiment [8].

Take `N#CN=C1SCCN1Cc1ccc(Cl)nc1`: the call in [2], in [3], in experiment [4], in [5], in experiment [6] and in experiment [9] was inactive. In addition, the outcome in experiment [7] was inactive.

Turning to `CS(=O)(=O)c1cc(C(F)(F)F)ccc1C(=O)c1cnoc1C1CC1`, the outcome in experiment [1], in experiment [2], in experiment [3], in [4], in experiment [5] and in [9] was inactive. For the same compound, the result in [7] and in experiment [10] was inactive.

Consider `CS(=O)(=O)c1ccc(C(=O)C2C(=O)CCCC2=O)c([N+](=O)[O-])c1`, for which the outcome in experiment [1], in experiment [2], in experiment [3], in experiment [4], in experiment [5] and in [7] was inactive.

As to `CC(C)N1C(=O)N(c2ccccc2)CSC1=NC(C)(C)C`, the outcome in experiment [1], in experiment [2], in experiment [4], in experiment [5], in [6] and in [9] was inactive. Further, in [7], the result was inactive.

`CCOC(=O)C(C)OC(=O)c1cc(Oc2ccc(C(F)(F)F)cc2Cl)ccc1[N+](=O)[O-]` (configuration not stated): the call in [2], in experiment [3], in experiment [4], in experiment [5], in experiment [6] and in experiment [7] was inactive.

Broadly, the AC50 is the midpoint of the concentration-response curve, whichever way the signal moves. Regarding `CNC(=O)Oc1cccc2ccccc12`, the call in [1], in [2], in experiment [4], in experiment [5], in experiment [9] and in [8] was inactive. Further, the result in experiment [10] was inactive. Also, the half-maximal activity concentration (AC50) in [7] was 57.9 µM (active).

For the compound `COc1ccc(-c2ccccc2)cc1NNC(=O)OC(C)C`, the compound was classed as inactive in experiment [1], in experiment [2], in experiment [4], in [5], in experiment [6] and in [7]. The call in experiment [8] was inactive.

As for `COC(=O)N(C(=O)N1CO[C@@]2(C(=O)OC)Cc3cc(Cl)ccc3C2=N1)c1ccc(OC(F)(F)F)cc1`, the compound was called inactive in [1], in experiment [2], in experiment [4], in [5] and in experiment [7].

In the case of `Clc1cccc(C(Cl)(Cl)Cl)n1`, the result in experiment [1], in experiment [2], in [3], in experiment [4], in experiment [5] and in experiment [9] was inactive. The call in experiment [7] and in experiment [8] was inactive.

`CC(C)(C)C(=O)C(Oc1ccc(Cl)cc1)n1cncn1` (configuration not stated): the AC50 in [2] is 22.5 µM (active). The outcome in [3], in experiment [4], in experiment [5], in experiment [6], in [9] and in [7] was inactive. For the same compound, in [10], the compound was classed as inactive.

Consider `CCN(CC)C(=O)C(C)Oc1cccc2ccccc12` (configuration not stated), for which the compound was classed as inactive in [1], in [2], in [3], in experiment [4], in [5] and in experiment [9]. In experiment [7], the compound was called inactive.

In the case of `CN=C=S`, the compound was classed as inactive in [1], in experiment [2], in experiment [3], in [4], in [5] and in experiment [7].

Regarding `COCc1cnc(C2=NC(C)(C(C)C)C(=O)N2)c(C(=O)O)c1` (configuration not stated), the outcome in [1], in experiment [2], in [3], in experiment [4], in experiment [5] and in [7] was inactive.

As for `Nc1cnn(-c2ccccc2)c(=O)c1Cl`, the compound was called inactive in experiment [1], in [2], in experiment [4], in [5], in experiment [6] and in experiment [7]. Besides, the call in [8] and in [10] was inactive.

For the compound `Cn1c(-c2ccccc2)cc(-c2ccccc2)[n+]1C`, the call in [1], in [4], in experiment [5] and in [7] was inactive. For the same compound, the AC50 in experiment [2] was 2.11 µM (active).

Turning to `CCOc1nc(F)cc2nc(S(=O)(=O)Nc3c(Cl)cccc3Cl)nn12`, the outcome in experiment [1], in experiment [2], in experiment [4], in experiment [5], in experiment [7] and in experiment [10] was inactive.

Take `CC(C)=CC1C(C(=O)OCc2coc(Cc3ccccc3)c2)C1(C)C` (configuration not stated): the result in [1], in experiment [2], in experiment [3], in experiment [4], in [5] and in [9] was inactive. The compound was called inactive in [7]. The half-maximal activity concentration (AC50) in experiment [10] was 98.4 µM (active).

With `CC1(C)C(C(=O)OC(C#N)c2cccc(Oc3ccccc3)c2)C1(C)C` (configuration not stated), the call in experiment [1], in experiment [2], in experiment [4], in experiment [5], in experiment [9] and in [7] was inactive. Moreover, the call in experiment [8] and in experiment [10] was inactive.

Turning to `CC1(C)C(C=C(Cl)Cl)C1C(=O)OC(C#N)c1cccc(Oc2ccccc2)c1` (configuration not stated), the compound was classed as inactive in experiment [1], in [2], in experiment [4], in [5], in experiment [7] and in experiment [10].

`Cc1cnc(C2=NC(C)(C(C)C)C(=O)N2)c(C(=O)O)c1` (configuration not stated): the compound was called inactive in experiment [2], in [3], in [4], in experiment [5], in [6] and in experiment [9]. Further, the compound was called inactive in [7] and in experiment [8].

For `O=c1n(Cl)c(=O)n(Cl)c(=O)n1Cl`, the compound was classed as inactive in [1], in [2], in experiment [3], in [4], in experiment [5] and in experiment [6]. Further, the compound was called inactive in experiment [7] and in experiment [8].

As to `O=C(Nc1ccccc1-c1ccc(Cl)cc1)c1cccnc1Cl`, the call in [1], in [2], in experiment [4], in experiment [5], in experiment [6] and in experiment [9] was inactive. Further, the compound was classed as inactive in [7] and in [10].

Take `Cc1c(COC(=O)[C@@H]2[C@H](/C=C(\Cl)C(F)(F)F)C2(C)C)cccc1-c1ccccc1`: the compound was called inactive in [1], in experiment [2], in experiment [3], in [4], in [5] and in experiment [7]. Also, in experiment [10], the compound was called inactive.

Regarding `CC(C)Oc1cccc(NC(=O)c2ccccc2C(F)(F)F)c1`, the compound was classed as inactive in experiment [1], in [2], in [4], in experiment [5], in [7] and in [8].

Turning to `CCNP(=S)(OC)O/C(C)=C/C(=O)OC(C)C` (configuration not stated), the outcome in experiment [1], in experiment [2], in experiment [4], in experiment [5], in experiment [6] and in experiment [9] was inactive. Moreover, the outcome in experiment [7], in experiment [8] and in [10] was inactive.

Regarding `COC(=O)NC(=S)Nc1ccccc1NC(=S)NC(=O)OC`, the compound was classed as inactive in experiment [1], in [2], in [3], in [4], in experiment [5] and in experiment [6]. Besides, the result in experiment [7] and in experiment [10] was inactive.

`O=C(O)c1c(Cl)ccc2cc(Cl)cnc12`: the result in experiment [1], in experiment [2], in [4], in experiment [5], in experiment [9] and in [7] was inactive. Moreover, the compound was classed as inactive in experiment [8] and in experiment [10].

Take `COC(=O)c1c(C(F)F)nc(C(F)(F)F)c(C2=NCCS2)c1CC(C)C`: the compound was called inactive in experiment [1], in experiment [2], in experiment [4], in experiment [5], in experiment [7] and in experiment [8].

For `COCC(=O)N(c1c(C)cccc1C)C(C)C(=O)OC` (configuration not stated), the result in experiment [1], in [2], in experiment [4], in [5], in experiment [6] and in experiment [7] was inactive. The compound was called inactive in [10].

As for `COc1cc(Cl)c(OC)cc1Cl`, the compound was classed as inactive in experiment [1], in experiment [2], in [3], in [4], in experiment [5] and in [9]. Further, the result in experiment [7], in experiment [8] and in experiment [10] was inactive.

`CN/C(=N\[N+](=O)[O-])NCc1cnc(Cl)s1`: the compound was classed as inactive in experiment [1], in experiment [2], in experiment [4], in [5], in experiment [6] and in experiment [7]. Besides, the compound was classed as inactive in [8].

Turning to `CCOP(=S)(OCC)Oc1nc(Cl)n(C(C)C)n1`, the outcome in experiment [1], in [2], in [4], in experiment [5], in experiment [6] and in experiment [7] was inactive. For the same compound, the compound was called inactive in experiment [8] and in experiment [10].
